Source: PubChem
ELG1 repair inh: qHTS screen for small molecules that inhibit ELG1-dependent DNA repair in human embryonic kidney (HEK293T) cells expressing luciferase-tagged ELG1. HEK293T ELG1-luciferase reporter, luminescence, 16 h; DNA damage induced by 5-fluorouridine. Potency, µM (series often up to 46.1 µM), for the others: top-dose activity change, negative = inhibition, usual class: inhibitors. 330,000 compounds, 2.3% hits. AID 504467, 2011; further: potency means the concentration at half of the fitted maximal effect; nearly all actives have a fitted effect of over 55% in size
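Reporter activity after DNA damage by 5-fluorouridine is monitored. Compound-treated cells incubate 16 hr at 37 °C, then ONE-Glo is added for 30 min before luminescence reading.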
DT40 TDP1 CPT: qHTS for Inhibitors of human tyrosyl-DNA phosphodiesterase 1 (TDP1): qHTS in cells in presence of CPT. chicken DT40 Tdp1-/-;hTDP1 cells + 20 nM CPT, ATP luminescence, 48 h. Potency, µM (titrated, usually from 46.2 µM), without a hit: at the top dose activity change, negative = growth inhibition, hits mostly inhibitors. 420,000 compounds, 12% hits. AID 686979, 2013; further: potency means the concentration at half of the fitted maximal effect; nearly all actives have a fitted effect of over 55% in size
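Chicken DT40 Tdp1-/- cells complemented with human TDP1, 400 cells/well, exposed to compounds plus 20 nM camptothecin for at least 48 h at 37 C; viability read as ATP content by CellTiter-Glo luminescence.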
HT1080 IDH1KD tx: qHTS for induction of synthetic lethality in tumor cells producing 2HG: qHTS for the HT-1080-IDH1KD cell line; Potency, µM (highest dose often 46.1 µM), for the others: at the top dose activity, negative = toxicity, actives largely listed as cytotoxic; 360,000 compounds, 2% hits; HT-1080 IDH1 knockdown viability, ATP luminescence, 48 h; AID 686971, 2013;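 further: potency means the concentration at half of the fitted maximal effect; 0% = DMSO wells and -100% = cell-free medium wells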
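CellTiter-Glo luminescence after 48 h compound exposure at 37 degrees C of IDH1-knockdown HT-1080 cells in 5% FBS RPMI. %Activity scaled between DMSO wells and cell-free media wells, with curves fitted and assigned curve classes.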
IL1B secr inh: qHTS for Inhibitors of Inflammasome Signaling: IL-1-beta AlphaLISA Primary Screen; THP-1 LPS/ATP IL-1B secretion, AlphaLISA, 16 h; active compounds read low; activity change, % at 57.5 µM; 360,000 compounds, 4.7% hits; AID 743279, 2014; in the data active means activity change below about -50%; inconclusive means mostly about -30% to -49%
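THP-1 cells pretreated 1 hr with compounds (up to 57.5 uM final), then stimulated with LPS (250 ng/mL final) plus ATP (1.25 mM final); secreted IL-1B measured by AlphaLISA after 16 hr, decreased signal indicating inhibition.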
HT1080NT lethal: qHTS for induction of synthetic lethality in tumor cells producing 2HG: qHTS for the HT-1080-NT fibrosarcoma cell line | HT-1080-NT fibrosarcoma viability, CellTiter-Glo ATP luminescence, 48 h | Potency, µM (series often up to 46.1 µM), for the others: at the top dose activity, negative = less viability, usual class: cytotoxic | 360,000 compounds, 1.6% hits | AID 686970, 2013;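 further: NT is the 2HG producing partner of a matched IDH1 knockdown line; potency means the concentration at half of the fitted maximal effect; 0% = DMSO-treated cells and -100% = media-only wells without cells; nearly all actives have a fitted effect of over 55% in size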
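HT-1080-NT; 750 cells/well; 5% FBS RPMI; 48 h compound, 37 degrees C; CellTiter-Glo luminescence; curve fitting and curve-class assignment.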
DT40 TDP1 no CPT: qHTS for Inhibitors of human tyrosyl-DNA phosphodiesterase 1 (TDP1): qHTS in cells in absence of CPT; DT40 Tdp1-/- hTDP1 cells, no CPT, ATP luminescence, 48 h; Potency, µM (doses to about 46.2 µM), for inactives: at the top dose activity change, negative = growth inhibition, most hits filed as inhibitors; 420,000 compounds, 15% hits; further: potency means the concentration at half of the fitted maximal effect; nearly all actives have a fitted effect of over 55% in size
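Growth of hTDP1-complemented DT40 Tdp1-knockout cells is measured by ATP luminescence after at least 48 hr compound exposure at 37 °C, with DMSO substituting for the 20 nM CPT used in the parallel screen.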
The depositor's hits bear a star; u = inconclusive; x = no result shown; [ ] = another dose, or the depositor's remark. A selection: hits, their analogues and other compounds. The true share with any hit is near 19%. Unless noted, the call rests on the fitted dose curve; in most records, active means well fitted curve in the direction sought with a large enough effect; inconclusive means small, poorly fitted or top-dose-only effect, or another doubt; inactive means no such curve, though single readings can be large; an effect the other way counts as inactive or inconclusive. Unless noted, on the % scale 0 is the no-effect control and ±100 the full control effect.

SMILES	ELG1 repair inh	DT40 TDP1 CPT	HT1080 IDH1KD tx	IL1B secr inh	HT1080NT lethal	DT40 TDP1 no CPT
Cc1ccc2[nH]c(=O)c(CN(CCCN(C)C)C(=O)Nc3ccc(Cl)cc3)cc2c1	4%	7.1µM*	2%	-54*	4%	6.3µM*
COc1cc(C#Cc2c(-c3cncn3C)n(C)c3ccc(-c4cc(OC)c(OC)c(OC)c4)cc23)cc(OC)c1	5.2µM*	21µM*	u	-76*	u	16µM*
CCN(CC)C(=O)c1ccc2c(c1)N(Cc1ccc(C(F)(F)F)cc1)C(=O)c1ccccc1S2	x	16µM*	x	x	x	18µM*
COCCn1c(C)cc(C(=O)COc2cccnc2[N+](=O)[O-])c1C	u	u	1%	26	8%	-6%
Cc1nn(Cc2ccc(Cl)cc2)c(=O)n1N(C)c1ncc(C(F)(F)F)cc1Cl	-10%	21µM*	-19%	5	-21%	21µM*
COc1cc(C)ccc1OCCSc1nc2ccc(NC(=O)c3ccco3)cc2s1	x	23µM*	x	x	x	10µM*
CC1=C(C(=O)NCc2cccc(Cl)c2)C2(CCCCCC2)OC1=O	x	u	x	x	x	1.8µM*
COC1CCCN(C(=O)c2ccc3oc(Cc4ccc(Cl)cc4)nc3c2)C1 (stereo not drawn)	-7%	-17%	-5%	0	7%	u
COc1ccc(OCCn2nnc3sc4c(c3c2=O)CCCC4)cc1	x	-24%	x	x	x	-12%
O=C(NCC1(c2ccccc2)CCCC1)C1(c2ccccc2)CCCC1	-14%	u	u	-22	u	u
O=C(Nc1ccc(-c2nc3ccccc3[nH]2)cc1)c1ccco1	u	15µM*	-14%	-15	u	15µM*
O=C(Nc1ccc(F)cc1F)c1noc2c1CCc1ccccc1-2	x	-23%	x	x	x	-20%
CCOCc1cn(CC(=O)c2ccc(Cl)cc2)c(C)nc1=N	-11%	-3%	-4%	1	-6%	-6%
OC1(c2ccc(Br)cc2)CCN(Cc2cccc(Br)c2)CC1	9%	21µM*	0%	-7	2%	u
Cc1cc(F)ccc1C(O)c1ncc(-c2ccc3ccccc3c2)[nH]1 (stereo not drawn)	x	-27%	-17%	0	u	u
COCCNC(=O)Cn1c(=O)n(CCCC(=O)NCc2ccc3c(c2)OCO3)c(=O)c2sccc21	-1%	-1%	0%	0	2%	-4%
Cc1ccc(-c2cn3cccnc3n2)cc1NC(=O)Cc1ccccc1	x	4%	x	x	x	2%
CC(=O)c1ccccc1OCC(O)CN1CCN(c2ccccn2)CC1 (stereo not drawn)	-3%	-106%	24%	3	0%	-97%
C/C=C/c1ccc(OCCOc2cccc3cccnc23)c(OC)c1	23%	u	-17%	-62*	-18%	u
COc1ccc(C(=O)CCC(=O)Nc2cc(C)ccc2C)cc1	x	-3%	x	x	x	-23%
O=C(NCc1ccc(F)cc1)C1CCCN(S(=O)(=O)c2ccc(Br)s2)C1 (stereo not drawn)	-20%	u	0%	-53*	-10%	u
CC(C)(C)n1ncc2c(=O)n(CC(=O)NCc3ccc(F)cc3)cnc21	u	6.5µM*	13µM*	37	u	8.2µM*
CCCCOC(=O)c1ccc(OC(=O)c2sc3ncn(Cc4ccccc4Cl)c(=O)c3c2C)cc1	x	0%	x	x	x	-26%
Cc1ccc(S(=O)(=O)N2CCC(=O)N([C@H](COCc3ccc(Cl)cc3)Cc3ccccc3)CC2)cc1	x	u	-4%	-13	3%	u
Cc1cc(N2CCC(C)CC2)nc(SCC(=O)c2ccccc2)n1	u	u	-23%	-62*	-3%	-83%
SMILES	ELG1 repair inh	DT40 TDP1 CPT	HT1080 IDH1KD tx	IL1B secr inh	HT1080NT lethal	DT40 TDP1 no CPT
Cn1c(CNC(=O)c2ccco2)nnc1SCC(=O)N1CCN(c2ccccc2F)CC1	2%	18%	14%	17	0%	-8%
O=C(CCSC1=NCCCN1)c1ccc(F)cc1	x	1.8µM*	2%	-4	-3%	2.9µM*
CC(C)CN1CCC2(CC1)CCN(C(=O)c1cnccn1)CC2	x	9%	x	x	x	-4%
O=C(NCCC1=CCCCC1)c1ccc(Cl)c(S(=O)(=O)N2CCCCC2)c1	-14%	16µM*	u	-13	-11%	23µM*
Cc1ccc(-c2cc(C(=O)n3cnc4ccccc43)c3ccccc3n2)cc1C	u	u	-29%	0	u	u
CC1CC1C(=O)N(C)CC(=O)Nc1ccc(Cl)c(C(F)(F)F)c1 (stereo not drawn)	-3%	u	3%	-22	9%	u
O=C(c1c2c(nc3ccccc13)C(=O)N(C1CCCCC1)C2)N1CCN(c2ccc(F)cc2)CC1	x	21µM*	x	x	x	26µM*
CCOc1ccc(NC(=O)Cn2nnc(-c3ccccc3NC(=O)CC)n2)cc1	u	u	-25%	27	-13%	16µM*
CCC(=O)N1CCc2cc(Br)cc(S(=O)(=O)N3CCN(c4cccc(Cl)c4)CC3)c21	x	2%	x	x	x	-14%
CCN1CCC(Nc2ccnc3cc(Cl)ccc23)CC1	4%	-7%	13%	-6	-9%	0%
CCOc1cccc2sc(N3CCN(C(=O)C(C)(C)C)CC3)nc12	x	u	x	x	x	21µM*
COc1ccc(S(=O)(=O)N2CCOC2CNC(=O)C(=O)NCc2ccccc2Cl)cc1 (stereo not drawn)	6%	u	-19%	-22	-4%	u
O=C(Nc1ccon1)C1CCN(S(=O)(=O)c2cccs2)CC1	-2%	u	-2%	-7	-5%	23µM*
C[C@H]1CN([C@@H](C)CO)C(=O)c2cc(Br)cnc2O[C@H]1CN(C)Cc1ccc(Oc2ccccc2)cc1	x	18µM*	u	u	u	16µM*
